In the library only some 0.43% were active in any assay of this set; here they are far more common.
GLA inh pH 4.5: alpha-galactosidase A (human) inhibition, pH 4.5. P06280. purified enzyme, 4-MU-alpha-Gal fluorescence, pH 4.5. activity change, negative = inhibition, % at 105 µM. 230,000 tested, under 10 active;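 also: 0% = full activity with enzyme and -100% = basal without enzyme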
aGal spleen mod: inhibitors or activators of human alpha-galactosidase in spleen homogenate. Potency, µM (highest dose often 80 µM), for inactives: top-dose activity change, negative = inhibition, hits mostly inhibitors. 240,000 compounds, 0.008% hits. AID 2107. human spleen homogenate, 4MU-alpha-Gal fluorescence, 40 min;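 also: potency is read from the fitted curve at half-maximal effect; 0% = enzyme with vehicle and -100% = no enzyme basal signal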
Target sequence (P06280 32-429 limits assumed): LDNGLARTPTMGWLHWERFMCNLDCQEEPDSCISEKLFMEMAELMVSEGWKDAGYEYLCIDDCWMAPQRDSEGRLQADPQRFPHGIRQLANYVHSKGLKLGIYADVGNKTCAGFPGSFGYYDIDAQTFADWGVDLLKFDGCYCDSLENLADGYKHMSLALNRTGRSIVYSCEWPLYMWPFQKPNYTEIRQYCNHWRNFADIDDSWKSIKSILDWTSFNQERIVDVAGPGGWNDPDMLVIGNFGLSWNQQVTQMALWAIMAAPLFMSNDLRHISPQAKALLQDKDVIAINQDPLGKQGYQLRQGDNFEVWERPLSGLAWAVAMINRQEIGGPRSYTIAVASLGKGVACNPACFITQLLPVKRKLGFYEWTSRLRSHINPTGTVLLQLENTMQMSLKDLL
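Inhibition or activation of alpha-galactosidase in human spleen homogenate is scored by 4-MU fluorescence after 40 min at 37C, pH 5.0, with 1 mM substrate. AC50s come from concentration-response fitted to the Hill equation.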
N370S GC: inhibits or activates N370S mutant glucocerebrosidase. P04062. N370S GC spleen homogenate, 4MU-glucoside fluorescence. Potency, µM (highest dose often 59.4 µM), without a hit: top-dose activity change, negative = inhibition, most hits filed as inhibitors. 330,000 compounds, 0.092% hits. AID 2101;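 also: potency is read from the fitted curve at half-maximal effect; 0% = full enzyme activity and -100% = no enzyme basal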
aGlu spleen mod: inhibitors or activators of human alpha-glucosidase in spleen homogenate. human spleen homogenate, 4-MU-alpha-glucoside fluorescence. Potency, µM (titrated, usually from 79.9 µM), for inactives: top-dose activity change, negative = inhibition, hits mostly inhibitors. 240,000 compounds, 0.006% hits;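 also: potency is read from the fitted curve at half-maximal effect; 0% = enzyme with vehicle and -100% = no enzyme basal signal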
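Enzyme source: human spleen homogenate, 1 ug/well. Buffer 50 mM citric acid/K phosphate pH 5.0, 0.01% Tween-20. 4-MU-alpha-glucoside 1 mM; 37 C x 40 min; NaOH/glycine stop; fluorescence.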
GAA inh: inhibitors of human lysosomal alpha-glucosidase | P10253 | purified human GAA, 4-MU-alpha-glucoside fluorescence | Potency, µM (series often up to 76.9 µM), inactives show at the top dose activity change, negative = inhibition, most hits filed as inhibitors | 200,000 compounds, 0.005% hits | AID 1466;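 also: potency is read from the fitted curve at half-maximal effect; plate controls were uninhibited enzyme wells for no effect and no-enzyme background for full effect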
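qHTS format, compound range up to 77 uM. Human lysosomal enzyme at 4 nM, 400 uM 4-MU glucoside substrate, pH 5.0, 20 min room temperature; fluorescence after alkaline stop gives activity normalized to controls.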
GAA glycogen: GAA glycogen-cleavage inhibition or activation | recombinant GAA, glycogen substrate, Amplex Red glucose oxidase fluorescence | P10253 | Potency, µM (doses to about 76.4 µM), for the others: at the top dose activity change, negative = inhibition, most hits filed as inhibitors | 300,000 compounds, 0.38% hits;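 also: potency is read from the fitted curve at half-maximal effect; 0% = full enzyme reaction and -100% = no-enzyme basal signal; the screen sought inhibitors and activators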
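Natural-substrate format: glycogen cleavage by 4 nM human enzyme, glucose read by Amplex Red coupling (Ex 573, Em 610 nm). Normalized to enzyme and no-enzyme controls.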
An asterisk follows results filed as active; ? = inconclusive; · = not tested or not shown. Calls follow the shape of the dose curve; as a rule, active = well fitted curve in the direction sought with a large enough effect; inconclusive = small, poorly fitted or top-dose-only effect, or another doubt; inactive = no such curve, though single readings can be large; an effect the other way counts as inactive or inconclusive.

SMILES	GLA inh pH 4.5	aGal spleen mod	N370S GC	aGlu spleen mod	GAA inh	GAA glycogen
CCN(CC)/[N+]([O-])=N/O	11.4	-1.0%	8.6%	-3.7%	·	·
ClC=CCl	·	-8.4%	10.9%	-1.0%	·	·
O=C(NC1(C(F)(F)F)Oc2ccc(Cl)cc2O1)N1CCC2(CC1)OCCO2 (stereo unspecified)	0.4	-1.2%	·	-1.8%	1.6%	8.91µM*
O=C(N/N=C1/CN2CCC1CC2)c1cc2ccccc2cc1O	5.5	-11.8%	-21.5%	-0.6%	-0.6%	35.5µM*
O=C(O)C1Sc2[nH]c(=O)sc2C2c3cc(Cl)ccc3OC(=O)C12 (stereo unspecified)	-3.4	3.1%	11.2%	5.3%	5.8%	15.8µM*
CN1[C@@H]2CC[C@H]1CC(O[C@@H](c1ccccc1)c1ccc(Cl)cc1)C2 (stereo partly specified)	-25.6	13.9%	7.94µM*	0.2%	·	·
CN1C(=O)CCS(=O)(=O)[C@H]1c1ccc(Cl)cc1	0.1	-8.9%	-8.7%	-0.9%	·	·
OC[C@@H]1[C@@H](O)[C@H](O)[C@H]2[C@@H](O)CCN21	·	1.1%	-6.2%	28.2µM*	·	·
Cc1cccn2c(NCC3CCCO3)c(C(C)C)nc12 (stereo unspecified)	1.7	-11.7%	4.7%	-5.3%	0.7%	?
CCOc1cc(-c2nc3c(C)cccn3c2NCC2CCCO2)ccc1O (stereo unspecified)	7.2	9.3%	0.2%	-1.4%	-10.0%	35.5µM*
O=c1c(O)c(-c2ccc(O)c(O)c2)oc2cc(O)cc(O)c12	-16.4	-19.2%	?	0.9%	·	?
Cc1cc2c(C(C)C)c(O)c(O)c(C=O)c2c(O)c1-c1c(C)cc2c(C(C)C)c(O)c(O)c(C=O)c2c1O	-3.9	4.3%	11.3%	-2.5%	?	8.91µM*
NC1CCCC[C@H]1N (stereo partly specified)	·	9.1%	1.7%	-1.3%	·	·
OCCCc1ccc(O)c(O)c1	0.1	9.5%	4.6%	-1.2%	·	35.5µM*
CN1C(=O)C(Cc2cccc3ccccc23)C(=O)N(C)C1=O	2.7	0.7%	5.0%	-3.5%	-18.0%	?
CN1CCC(=O)N(CCN=[N+]=[N-])CC1	·	·	2.4%	·	·	50.1µM*
CC12C=CC(=O)C=C1CCC1C2=CCC2(C)C1CC[C@@H]2C(=O)CN1CCN(c2cc(N3CCCC3)nc(N3CCCC3)n2)CC1 (stereo partly specified)	·	?	-5.2%	0.2%	·	·
Oc1ccc(/C=N/NP(=S)(c2ccccc2)c2ccccc2)cc1	-11.0	1.1%	?	-8.3%	-8.7%	-15.5%
CC[C@H](C)[C@H](NC(=O)CN)C(=O)N[C@@H](CC(C)C)C(=O)NCC(=O)N[C@@H](Cc1ccccc1)C(=O)N[C@H](C(=O)N[C@@H](Cc1ccccc1)C(=O)N[C@H](C(=O)N[C@@H](CC(C)C)C(=O)O)[C@@H](C)O)C(C)C	·	0.2%	2.0%	-1.3%	·	·
Cl/C=C/Cl	·	5.6%	-7.9%	-7.4%	·	·
CCCBr	·	-1.2%	0.5%	-11.7%	·	·
O=c1cc(-c2ccc(O)c(O)c2)oc2cc(O)cc(O)c12	-8.6	?	?	-0.7%	·	25.1µM*
O=C1C2CCN(CC2)[C@@H]1Cc1ccc2ccccc2c1O	5.1	2.7%	-19.3%	-4.1%	-4.4%	7.88µM*
CC(=O)N1CC[N+](C)(C)CC1	-0.8	-2.2%	-8.8%	4.9%	·	·
CC1CN(O)C2CCc3c(no[n+]3[O-])C12O (stereo unspecified)	2.7	8.3%	4.1%	5.7%	5.4%	8.84µM*
ClC1=C(Cl)C(Cl)(C2(Cl)C(Cl)=C(Cl)C(Cl)=C2Cl)C(Cl)=C1Cl	·	-9.7%	-6.7%	-5.3%	·	·
O=C(NC1(C(F)(F)F)Oc2ccccc2O1)N1CCC2(CC1)OCCO2	-4.7	5.0%	0.3%	-0.6%	-5.4%	5.62µM*
C=CC(N)=O	·	14.2%	5.7%	-1.2%	·	·
COc1cc(/C=N/NP(=S)(c2ccccc2)c2ccccc2)ccc1O	1.4	-7.3%	?	-2.8%	-4.6%	24.9µM*

Screening data as filed in PubChem BioAssay.
